# Screening results (PubChem BioAssay)
# HT1080-NT tox = kills 2HG-producing HT-1080-NT fibrosarcoma cells | HT-1080-NT fibrosarcoma viability, CellTiter-Glo ATP luminescence, 48 h | Potency, µM (titrated, usually from 46.1 µM), for the others: top-dose activity, negative = less viability, most hits filed as cytotoxic | hit rate 1.6% among 360,000;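 note: NT is the 2HG producing partner of a matched IDH1 knockdown line; potency is the fitted concentration of half-maximal effect; 0% = DMSO-treated cells and -100% = media-only wells without cells; nearly all actives have a fitted effect of over 55% in size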
#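 HT-1080-NT; 750 cells/well; 5% FBS RPMI; 48 h compound, 37 degrees C; CellTiter-Glo luminescence; curve fitting and curve-class assignment.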
# TDP1 cell CPT = growth inhibition of DT40 Tdp1-/-;hTDP1 cells with camptothecin (screen for TDP1 inhibitors). Potency, µM (doses to about 46.2 µM), for inactives: at the highest dose activity change, negative = growth inhibition, hits mostly inhibitors. hit rate 12% among 420,000. chicken DT40 Tdp1-/-;hTDP1 cells + 20 nM CPT, ATP luminescence, 48 h; note: potency is the fitted concentration of half-maximal effect; nearly all actives have a fitted effect of over 55% in size
#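 Chicken DT40 Tdp1-/- cells complemented with human TDP1, 400 cells/well, exposed to compounds plus 20 nM camptothecin for at least 48 h at 37 C; viability read as ATP content by CellTiter-Glo luminescence.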
# IL-1B inflam inh = blocks inflammasome-driven IL-1 beta release; hit rate 4.7% among 360,000; THP-1 LPS/ATP IL-1B secretion, AlphaLISA, 16 h; hits give low values; activity change, % at 57.5 µM; AID 743279; in the data active = activity change below about -50%; inconclusive = mostly about -30% to -49%
#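 Secreted IL-1B measured by AlphaLISA bead assay after 16 h compound exposure of THP-1 cells; compounds (final up to 57.5 uM) added 1 h before LPS (250 ng/mL) and ATP (1.25 mM) stimulation; lower signal means less secretion.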
# HT1080 IDH1KD tx = HT-1080 IDH1 knockdown cell toxicity (counter line) | HT-1080 IDH1 knockdown viability, ATP luminescence, 48 h | Potency, µM (top dose mostly 46.1 µM), without a hit: at the top dose activity, negative = toxicity, hits mostly cytotoxic | hit rate 2% among 360,000;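 note: potency is the fitted concentration of half-maximal effect; 0% = DMSO wells and -100% = cell-free medium wells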
#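 CellTiter-Glo luminescence after 48 h compound exposure at 37 degrees C of IDH1-knockdown HT-1080 cells in 5% FBS RPMI. %Activity scaled between DMSO wells and cell-free media wells, with curves fitted and assigned curve classes.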
# DT40 TDP1 no CPT = qHTS for Inhibitors of human tyrosyl-DNA phosphodiesterase 1 (TDP1): qHTS in cells in absence of CPT. Potency, µM (top dose mostly 46.2 µM), for inactives: at the top dose activity change, negative = growth inhibition, usual class: inhibitors. DT40 Tdp1-/- hTDP1 cells, no CPT, ATP luminescence, 48 h. AID 686978, 2013. hit rate 15% among 420,000; note: potency is the fitted concentration of half-maximal effect; nearly all actives have a fitted effect of over 55% in size
#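 Cells were dispensed at 400 per well, compounds added by pin tool, plates incubated ≥48 hr at 37 °C, then CellTiter-Glo added for 30 min at room temperature before luminescence reading. Line: DT40 Tdp1-/- complemented with hTDP1; camptothecin omitted.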
# * = called active by the depositor; i = inactive; ? = inconclusive; · = no result shown. Compounds with a hit are over-represented: about 19% of the library has one in this group of screens. Unless noted, calls come from the whole dose curve; as a rule, active = well fitted curve in the direction sought with a large enough effect; inconclusive = small, poorly fitted or top-dose-only effect, or another doubt; inactive = no such curve, though single readings can be large; an effect the other way counts as inactive or inconclusive. Unless noted, % is set by controls: 0 for no effect and ±100 for the full control effect.
SMILES,HT1080-NT tox,TDP1 cell CPT,IL-1B inflam inh,HT1080 IDH1KD tx,DT40 TDP1 no CPT
Cc1ccc(-c2[nH]c3ccccc3c2SCCNC(=O)c2ccc(S(=O)(=O)N(C)C)cc2)cc1,·,5.8µM*,·,·,5.8µM*
COc1ccccc1C1C=C(c2ccc(Cl)cc2)Nc2nc(-c3ccc(Cl)cc3)nn21 (configuration not stated),·,16µM*,·,·,?
CCOc1ccc(/C=N/NC(=O)c2ccc3nc[nH]c3c2)cc1OC,1%,?,-18,-1%,?
CCCCn1c(-c2ccccc2C)nc2cc3[nH]c(=O)c(C(C)C)nc3cc21,-26%,21µM*,-26,-6%,?
O=C(CN1CCCC1)Nc1ccccc1Cl,-1%,-3%,-1,2%,0%
O=C(NC1=NCCS1)c1ccccc1OCc1ccc(F)cc1,-5%,-2%,0,0%,-28%
Cc1cccc(Nc2nnc(SCC(O)=C(C#N)c3nc4ccccc4[nH]3)s2)c1,-28%,-15%,16,?,-20%
C=CCn1c(SCC(=O)N2CCN(C(=O)OCC)CC2)nc2c([nH]c3ccccc32)c1=O,-1%,?,1,5%,16µM*
CC(C)(C)CC(=O)NC(=S)NCc1ccco1,-8%,-14%,0,-5%,0%
Cn1c(-c2ccc(C#N)cc2)c(C#Cc2ccccc2)c2ccccc21,-1%,10%,5,-4%,-28%
O=C(CN1CCN(C(=O)c2ccco2)CC1)Nc1ccccc1-c1ccccc1,-4%,26µM*,13,-3%,?
O=C(O)C1CCC(c2ccc(-c3ccccc3)cc2)CC1 (configuration not stated),0%,0%,6,-2%,16%
CCOC(=O)[C@H]1[C@H]2COc3ccc(OC)cc3[C@@H]2N2C(=O)c3ccccc3NC(=O)[C@@]12C,24%,-7%,-1,15%,-13%
Cc1onc(-c2c(Cl)cccc2Cl)c1C(=O)c1c[nH]c(C(=O)NCC2CCCO2)c1 (configuration not stated),-6%,?,-6,5%,13µM*
O=C(Nc1nc(-c2ccccn2)cs1)c1cc(S(=O)(=O)N2CCOCC2)ccc1F,?,2.6µM*,97,?,2.3µM*
O=C(/C=C\c1ccccc1)NCC(=O)N/N=C/c1ccc(O)cc1O,?,21µM*,177,?,8.2µM*
CN1OC[C@@H]2CN(Cc3cc(Cl)cc(Cl)c3)[C@H](c3cccc(Br)c3)C[C@@H]21,-18%,?,-27,?,21µM*
O=C(C1CCCN(S(=O)(=O)c2ccc(Br)s2)C1)N1CCN(c2cccc(Cl)c2)CC1 (configuration not stated),·,16µM*,·,·,21µM*
CCCCCNc1ncnc2c(C)[nH]nc12,-7%,15µM*,68,-20%,23µM*
Cc1noc(C)c1S(=O)(=O)N1CCC(C(=O)N2CCN(c3cccc(C(F)(F)F)c3)CC2)CC1,·,5.2µM*,·,·,3.3µM*
Oc1ccc2n[nH]nc2c1,11%,-19%,57,18%,?
CN(C)S(=O)(=O)c1cccc(NC(=O)C2CCCN(C(=O)c3ccc(Cl)cc3)C2)c1 (configuration not stated),5%,?,35,4%,15µM*
CC1CCN(CCCCOc2ccccc2Br)CC1,-8%,?,-23,-6%,?
COc1ccccc1-n1c(CNc2ccc(F)cc2)nnc1SCC(=O)Nc1cc(C)on1,-7%,-9%,4,7%,-22%
COc1ccc(C(C(=O)NC2CCCCC2)N(C(=O)CCl)c2ccc(Cl)cc2)cc1 (configuration not stated),2.3µM*,1µM*,-96*,1.5µM*,-105%
SMILES,HT1080-NT tox,TDP1 cell CPT,IL-1B inflam inh,HT1080 IDH1KD tx,DT40 TDP1 no CPT
CN1CCN(C2=C(Cl)C(=O)N(C3CCCCC3)C2=O)CC1,5%,?,?,-10%,?
O=C(c1cnccn1)N1CCC[C@@]2(CCN(Cc3cc(C(F)(F)F)cc(C(F)(F)F)c3)C2)C1,·,3%,·,·,?
O=C(Cc1ccccc1)NN1C(=O)/C(=C/c2ccccc2C(=O)O)SC1=S,5%,0%,37,4%,8%
COc1ccc(C(=O)Nn2c(CCC(=O)O)ccc2-c2ccc(C)cc2)cc1OC,2%,-15%,23,13%,?
CC(CN1CCC(n2nccc2NC(=O)c2ccccc2Cl)CC1)c1ccccc1 (configuration not stated),-10%,?,i,-2%,-27%
CCCCOC(=O)c1ccc(NC(=O)COC(=O)C2CC2C)cc1 (configuration not stated),2%,-27%,17,-1%,?
CC(=O)c1ccc(NC(=O)CCc2c(C)nc3cc(-c4ccc(Cl)cc4)nn3c2C)cc1,·,?,·,·,6.5µM*
COC1=C(Nc2ccccc2OC)C(=O)c2ccccc2C1=O,0%,-4%,·,-1%,?
O=C(c1cccc(Br)c1)N1CCN(c2cnn(-c3ccccc3)c(=O)c2Cl)CC1,-10%,?,21,-16%,16µM*
O=C(CSc1nc(Nc2ccccc2)nc(N2CCOCC2)n1)Nc1ccc([N+](=O)[O-])cc1,8%,18µM*,?,7%,15µM*
COc1cccc(-c2cc(NC=O)c3ncc(-c4ccc(C(C)=O)cc4)n3c2)c1,18µM*,3.7µM*,0,10µM*,2.3µM*
O=C(NCC(c1ccc2c(c1)OCO2)N1CCN(c2ccc(F)cc2)CC1)c1cccc([N+](=O)[O-])c1 (configuration not stated),·,6.5µM*,·,·,6.5µM*
COc1ccc2oc(C(=O)Nc3cccc(S(=O)(=O)N4CCOCC4)c3)c(C)c2c1,-2%,?,22,3%,?
Cc1ccc(Nc2cc(C)nc(-c3ccccc3O)n2)cc1,?,?,-13,-29%,?
O=C(CSc1nnc(-c2ccc3c(c2)OCO3)n1-c1ccccc1)c1ccccc1,15%,16µM*,7,23%,23µM*
Cc1noc(C)c1S(=O)(=O)N1CCC(C(=O)Nc2ccccn2)CC1,-8%,-10%,-21,-2%,-15%
COc1ccc(CNC(=O)C2CCC(CNC(=O)[C@@H]3Cc4ccccc4CN3)CC2)cc1 (some centres not stated),3%,-10%,-17,0%,12%
O=C(NCC(c1ccco1)S(=O)(=O)c1ccc(Cl)cc1)c1ccc(C(F)(F)F)cc1 (configuration not stated),·,9.2µM*,·,·,12µM*
Cc1ncc(CO)c(/C=N/NC(=O)c2cc(Br)ccc2O)c1O,?,16µM*,95,?,16µM*
C=CCn1c(O)c(N=Nc2ccccc2O)c2ccccc21,-14%,?,?,-23%,18µM*
COCCn1c(=O)c(-c2cccs2)nc2cnc(OCc3ccccc3)nc21,·,39%,·,·,-9%
CCc1nc2c(OCc3c(C)noc3C)cccn2c1N(C=O)Cc1ccc(OC)cc1,1%,23µM*,6,0%,15µM*
CCOc1cc(CNC(=O)c2ccc3nc(CCc4ccccc4)oc3c2)ccc1OC,·,-30%,·,·,?
